Screening data deposited in PubChem BioAssay by National Center for Advancing Translational Sciences (NCATS).
Most compounds without a hit are left out; they make up all but 5.4% or so of the library.
IMPase cell inh: cell-permeable inhibitors of inositol monophosphatase (IMPase); P97697; CHO-M1 cells, IP1 accumulation, HTRF TR-FRET ratio; inhibition (IP1 accumulation), % at 46.1 µM; 120,000 tested, under 10 active; AID 901; active = well fitted curve in the direction sought with a large enough effect in the signal ratio, not every such curve was filed as active; inconclusive = small, poorly fitted or top-dose-only effect, or a change in a side signal; inactive = no such curve, though single readings can be large or run the other way; the % refers to the signal ratio;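 note: cells stimulated with carbachol in lithium chloride buffer; plate controls were DMSO basal wells for no effect and reference inhibitor wells for full effect; higher means more IMPase inhibition seen as more IP1 and lower FRET ratio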
Target sequence (P97697 whole entry, looked up): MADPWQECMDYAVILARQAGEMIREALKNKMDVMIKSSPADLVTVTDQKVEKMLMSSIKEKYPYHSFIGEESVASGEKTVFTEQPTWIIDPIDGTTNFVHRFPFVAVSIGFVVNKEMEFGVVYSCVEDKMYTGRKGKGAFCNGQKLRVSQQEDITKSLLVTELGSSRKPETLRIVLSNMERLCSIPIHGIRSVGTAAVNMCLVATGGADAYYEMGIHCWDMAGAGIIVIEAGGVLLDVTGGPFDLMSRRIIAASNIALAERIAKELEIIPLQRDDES
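Carbachol-driven Gq signalling in CHO-M1 cells (2000/well) generates IP1. Compounds that block IMPase raise IP1 and so reduce the FRET signal from Eu-anti-IP1 and d2-IP1 after a 10 min room-temperature lysis.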
PNC inhibitor: perinucleolar compartment assembly inhibition; PC3M PTB-GFP, PNC prevalence imaging, 16 h; hits give low values; activity change (PNC), negative = inhibition, % at 10 µM; 140,000 compounds, 3.1% hits; AID 2417;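 active = readout at or below -70, meaning at least 70% loss of cells showing the perinucleolar compartment, a nuclear body marking cancer cells; inconclusive = readout between -30 and a set limit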;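 note: plate controls were DMSO wells for no effect and camptothecin positive control wells for full effect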
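PC3M cells stably expressing PTB-GFP, 750–1000 cells/well, treated 16 h at 37 °C with compound (23 nl of library stock), in duplicate. After paraformaldehyde fixation and Hoechst stain, imaged at 20x; PNC prevalence scored by image analysis.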
IMPase Li cell: membrane-permeable IMPase blocker, potentiated with lithium; CHO-M1 cells, IP1 TR-FRET (IP-One), carbachol + lithium; Potency, µM (top dose mostly 59.4 µM), for inactives: at the highest dose activity, negative = IMPase inhibition, usual class: inhibitors; 210,000 compounds, 0.35% hits; AID 1457;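 note: IP1 builds up when IMPase is blocked and the TR-FRET signal falls; potency is the fitted concentration of half-maximal effect; plate controls were basal vehicle for no effect and high inhibitor control for full effect; nearly all actives have a fitted effect of over 50% in size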
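IP1 accumulation measured by competitive TR-FRET in lysed CHO-M1 cells after 30 min compound exposure at 37C, with a small lithium addition to potentiate weak responses. Hill-equation AC50 from ratio and donor-channel data.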
ALOX15B inhib: inhibitors of human 15-lipoxygenase 2 (ALOX15B); O15296; 110,000 compounds, 0.56% hits; AID 881; purified 15hLO-2, xylenol orange hydroperoxide absorbance; Potency, µM (highest dose often 57.1 µM), without a hit: top-dose activity change, negative = inhibition, most hits filed as inhibitors; note: potency is the fitted concentration of half-maximal effect; nearly all actives have a fitted effect of over 60% in size
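Screening format was qHTS against 50 nM purified 15hLO-2 in Hepes pH 7.5 with detergent. Activity follows hydroperoxide formation from 45 uM arachidonic acid, measured as 573:405 nm absorbance ratio of the ferric-xylenol orange complex.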
12-hLO inh: 12-hLO (ALOX12) enzyme inhibition. P18054. purified 12-hLO, xylenol orange hydroperoxide absorbance. Potency, µM (series often up to 57.1 µM), inactives show at the top dose activity change, negative = inhibition, actives largely listed as inhibitors. 150,000 compounds, 0.12% hits; note: potency is the fitted concentration of half-maximal effect; nearly all actives have a fitted effect of over 55% in size
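Purified human 12hLO (150 nM final) was preincubated with compounds for 15 min at room temperature in 25 mM Hepes pH 7.0, 0.01% Triton X-100, then reacted with 40 uM arachidonic acid for 30 min. Hydroperoxide was detected with ferrous iron/xylenol orange.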
HPGD inh: inhibitors of human 15-hydroxyprostaglandin dehydrogenase (HPGD); purified HPGD, NADH fluorescence kinetic, PGE2 substrate; 150,000 compounds, 4.3% hits; Potency, µM, for the others: top-dose activity change, negative = inhibition, hits mostly inhibitors; P15428; active = well fitted inhibition curve with a large enough effect, not every such curve was filed as active; inconclusive = small, poorly fitted or top-dose-only effect, or another doubt; inactive = no such curve, though single readings can be large or run the other way; note: potency is the fitted concentration of half-maximal effect
Target sequence (P15428 whole entry, looked up): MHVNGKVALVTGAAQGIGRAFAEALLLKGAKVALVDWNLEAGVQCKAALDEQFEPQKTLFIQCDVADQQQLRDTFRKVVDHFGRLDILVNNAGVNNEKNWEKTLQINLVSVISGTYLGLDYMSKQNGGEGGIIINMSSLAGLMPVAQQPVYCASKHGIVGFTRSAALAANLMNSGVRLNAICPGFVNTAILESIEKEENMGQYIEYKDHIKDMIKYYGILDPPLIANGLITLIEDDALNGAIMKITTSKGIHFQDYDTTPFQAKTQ
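NADH formation kinetics: reaction with 30 uM PGE2 and 1 mM NAD+ (final), 20 nM enzyme, Tris-HCl pH 8 with Tween 20, after 15 min compound preincubation at room temperature. Fluorescence change, last versus first of five reads.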
* marks the source's active call; other numbers are inactive results; ! = a repeat was not active; [ ] = dose if it differs, or a comment. Unless noted, calls come from the whole dose curve; as a rule, active = well fitted curve in the direction sought with a large enough effect; inconclusive = small, poorly fitted or top-dose-only effect, or another doubt; inactive = no such curve, though single readings can be large; an effect the other way counts as inactive or inconclusive. Unless noted, % is set by controls: 0 for no effect and ±100 for the full control effect.

For CN1CCN(CCCNN)CC1 the results were IMPase Li cell 8%, ALOX15B inhib -1%[11.4 µM], 12-hLO inh 0%[11.4 µM] and HPGD inh 3%.
CCC[C@H](Sc1nc(N)nc2nc[nH]c12)C(=O)O was read as IMPase Li cell 5%, ALOX15B inhib 1%[11.4 µM], 12-hLO inh -1%[11.4 µM] and HPGD inh -13%.
For COC(=O)c1c(NC(=O)c2ccco2)sc(C)c1C the results were IMPase cell inh 1, PNC inhibitor -81*, IMPase Li cell 27%[38.3 µM], ALOX15B inhib 2%, 12-hLO inh -5% and HPGD inh -28%.
For CC(NC(=O)CC(O)(C(F)(F)F)C(F)(F)F)c1ccccc1 (stereo not given) the results were IMPase cell inh -20, PNC inhibitor -88*, IMPase Li cell 21%[38.3 µM], ALOX15B inhib 1%, 12-hLO inh 5% and HPGD inh -8%.
Screening CCc1ccccc1NC(=O)CN(c1cc(C(F)(F)F)ccc1Cl)S(=O)(=O)c1ccccc1 returned IMPase cell inh 6.
Screening CCNC(=O)[C@H](C)/C=C/C(NC(=O)OCc1ccccc1)c1ccc(C(=O)OC)cc1 (stereo not given in full) returned IMPase Li cell 2%, ALOX15B inhib 16%, 12-hLO inh -1% and HPGD inh -8%.
Screening Cc1ccc(-c2nnc(N)s2)cc1 returned PNC inhibitor 35, IMPase Li cell 4%, 12-hLO inh -3% and HPGD inh -30%.
O=C(O)c1c(C(=O)O)c2ccccc2[nH]c1=O was read as IMPase Li cell -11% and HPGD inh -19%.
Screening Cc1ccc(NC(=O)CSc2nnc(CCNC(=O)OC(C)(C)C)o2)c(C)c1 returned IMPase cell inh 3, PNC inhibitor 12, IMPase Li cell 16%[38.3 µM], ALOX15B inhib -11%, 12-hLO inh 2% and HPGD inh -4%.
For Cc1cc(C(=O)OCC(=O)c2ccc(Br)s2)no1 the results were IMPase cell inh inconclusive, PNC inhibitor -19, IMPase Li cell 6.3µM*, ALOX15B inhib -24%, 12-hLO inh inconclusive and HPGD inh inconclusive.
`O=C(O)CC12CSc3[nH]c(=O)sc3C1c1ccccc1OC2=O` (stereo not given) gave IMPase cell inh 1, PNC inhibitor -84*, IMPase Li cell 20%[38.3 µM], ALOX15B inhib 11%, 12-hLO inh 1% and HPGD inh inconclusive.
Screening CC1(C)CC=C(O[Si](C)(c2ccccc2)c2ccccc2)CC1 returned IMPase Li cell 17% and HPGD inh -1%.
O=C(O)c1cc(=O)c2ccc(Cl)cc2[nH]1 was read as IMPase cell inh 2, IMPase Li cell 25%, ALOX15B inhib 16%, 12-hLO inh -7% and HPGD inh 28µM*!.
Screening Cc1ccc(O)c(C(=O)c2coc(=N)c(C(=O)NC(C)C)c2)c1 returned IMPase cell inh -1, PNC inhibitor -23, IMPase Li cell 23%[38.3 µM], ALOX15B inhib -7%, 12-hLO inh 3% and HPGD inh 18µM*.
CCOC(=O)c1ccc(NS(=O)(=O)c2ccc3[nH]c(=O)[nH]c3c2)cc1 was read as IMPase cell inh 2, PNC inhibitor 20, IMPase Li cell 5%, ALOX15B inhib -22%, 12-hLO inh 0% and HPGD inh 28µM*.
`CCOc1ccccc1OCCn1ncc2ccc(OC)c(OC)c2c1=O` gave IMPase cell inh inconclusive, PNC inhibitor 15, IMPase Li cell -14%[38.3 µM], ALOX15B inhib -1%, 12-hLO inh -6% and HPGD inh -19%.
O=C1CC(C(=O)Nc2ccc(Cl)cc2[N+](=O)[O-])C2(CCCCC2)O1 (stereo not given) was read as PNC inhibitor -84*, IMPase Li cell -2%, 12-hLO inh 0% and HPGD inh -4%.
Cc1c(C(=O)O)oc2ccc(S(=O)(=O)N3CC(C)CC(C)C3)cc12 (stereo not given) was read as IMPase cell inh -2, PNC inhibitor -11, IMPase Li cell 12%, ALOX15B inhib -4%, 12-hLO inh 3% and HPGD inh inconclusive.
For CN1CCN(C(=O)/C(=C/c2ccccc2)c2ccccc2)CC1 the results were IMPase cell inh 17, PNC inhibitor -1, IMPase Li cell 34%[38.3 µM], ALOX15B inhib 2%, 12-hLO inh 1% and HPGD inh 13µM*.
Screening C=CCOC(=O)C1=C(C)Nc2nnnn2C1c1cccs1 (stereo not given) returned IMPase cell inh 3, PNC inhibitor inconclusive, IMPase Li cell -2%[38.3 µM], ALOX15B inhib -7%, 12-hLO inh -7% and HPGD inh -16%.
For Cc1ccc(C)c(S(=O)(=O)Nc2ccc(C(N)=O)cc2)c1 the results were IMPase Li cell 3%.
`CC(Sc1nnc2ccccn12)C(=O)Nc1ncc(Cl)cc1Cl` (stereo not given) gave IMPase cell inh 3, PNC inhibitor inconclusive, IMPase Li cell -8%[38.3 µM], ALOX15B inhib 9%, 12-hLO inh 4% and HPGD inh -10%.
COc1ccc(C(=O)Nc2ccc(C(=O)OCC(=O)c3ccccc3)cc2)cc1 was read as IMPase cell inh 3, PNC inhibitor 11, IMPase Li cell -3%[38.3 µM], ALOX15B inhib -28%, 12-hLO inh 2% and HPGD inh -11%.
Screening CSC1CCCCC1(O)CSc1nc2c(cc1C#N)CCCC2 (stereo not given) returned IMPase cell inh 6, PNC inhibitor inconclusive, IMPase Li cell 22%[38.3 µM], ALOX15B inhib inconclusive, 12-hLO inh -14% and HPGD inh 7.9µM*.
`Cc1sc2nc(SCC(=O)O)[nH]c(=O)c2c1C` gave IMPase Li cell 1%.
For COc1cccc(OC)c1OCCNC[C@@H]1CSc2ccccc2O1 the results were IMPase cell inh 9, ALOX15B inhib 23% and 12-hLO inh 1%.
`COC(=O)[C@@H](c1ccccc1Cl)N1CCc2sccc2C1` gave IMPase Li cell 16%.
Cc1ccc(S(=O)(=O)/C=C\C#N)cc1 was read as IMPase cell inh 12, IMPase Li cell 37%, ALOX15B inhib 0%, 12-hLO inh -9% and HPGD inh 3.5µM*.
`CCCCS(=O)(=O)Nc1ccc(Cc2ccncc2)cc1` gave IMPase cell inh 3, PNC inhibitor -16, IMPase Li cell 26%[38.3 µM], ALOX15B inhib 9%, 12-hLO inh -2% and HPGD inh 16µM*.
CCCC[C@]1(C2CCCC2)Cc2cc(OCC(=O)O)c(Cl)c(Cl)c2C1=O was read as IMPase cell inh 7, ALOX15B inhib -17% and 12-hLO inh -12%.
`CC(=O)OCC1OC(Oc2cc(OC(C)=O)c3c(=O)cc(-c4ccc(OC(C)=O)c(OC(C)=O)c4)oc3c2)C(OC(C)=O)C(OC(C)=O)C1OC(C)=O` (stereo not given) gave IMPase cell inh 3, IMPase Li cell 9%, ALOX15B inhib -19%, 12-hLO inh -1% and HPGD inh -19%.
CC(C)c1ccc(/C=C2\C=C(c3ccc4ccccc4c3)OC2=O)cc1 was read as IMPase Li cell -1%, ALOX15B inhib -7%[11.4 µM], 12-hLO inh -7%[11.4 µM] and HPGD inh -8%.
